Test results reported in article PMC7862700, “An all-to-all approach to the identification of sequence-specific readers for epigenetic DNA modifications on cytosine”.

Legend:
Experiment in all cases: DAPPL (digital affinity profiling via proximity ligation, sequencing); 10 mM Tris-HCl pH 7.5, 50 mM NaCl, 1 mM DTT, 4% glycerol, room temperature, 30 min; GST-TFs on glutathione beads, 16-mer random dsDNA library, 0.1% formaldehyde crosslink after washing; high values mean tight binding
Conditions in all cases: protein: recombinant; tags: N-terminal GST; dsDNA, one strand shown
ERF = target: T1, ERF (Homo sapiens, UniProt P50548 1-548)
T1 sequence: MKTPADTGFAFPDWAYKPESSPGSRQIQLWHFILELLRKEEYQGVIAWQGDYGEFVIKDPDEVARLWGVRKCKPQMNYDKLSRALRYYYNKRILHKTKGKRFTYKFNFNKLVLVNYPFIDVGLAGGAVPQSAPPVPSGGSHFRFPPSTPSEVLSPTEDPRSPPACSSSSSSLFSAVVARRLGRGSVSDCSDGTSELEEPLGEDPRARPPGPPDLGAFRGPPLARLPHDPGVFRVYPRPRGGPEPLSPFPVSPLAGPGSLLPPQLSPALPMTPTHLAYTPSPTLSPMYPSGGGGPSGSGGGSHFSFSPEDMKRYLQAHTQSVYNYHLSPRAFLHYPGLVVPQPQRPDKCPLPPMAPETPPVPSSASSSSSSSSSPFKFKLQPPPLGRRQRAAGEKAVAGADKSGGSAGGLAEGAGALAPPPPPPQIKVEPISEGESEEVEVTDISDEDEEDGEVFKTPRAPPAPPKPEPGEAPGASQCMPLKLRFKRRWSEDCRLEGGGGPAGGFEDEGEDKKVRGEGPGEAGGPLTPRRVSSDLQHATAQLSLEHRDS
Method in brief: (§1)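 GST fusions of human transcription factors were expressed in yeast and captured with glutathione beads. Once given DNA barcodes and pooled alongside a tag-only sample, they were incubated for 30 min at room temperature with 200 nmole of a random double-stranded 16-mer DNA library in Tris/NaCl/DTT/glycerol buffer, then washed, crosslinked (0.1% formaldehyde), proximity-ligated, PCR-amplified and sequenced on an Illumina NextSeq500. The binding signal of each hexamer is its read frequency for a factor divided by its frequency for the tag-only sample.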

ETV3L = target: T2, ETV3L (Homo sapiens, UniProt Q6ZN32 1-361)
T2 sequence: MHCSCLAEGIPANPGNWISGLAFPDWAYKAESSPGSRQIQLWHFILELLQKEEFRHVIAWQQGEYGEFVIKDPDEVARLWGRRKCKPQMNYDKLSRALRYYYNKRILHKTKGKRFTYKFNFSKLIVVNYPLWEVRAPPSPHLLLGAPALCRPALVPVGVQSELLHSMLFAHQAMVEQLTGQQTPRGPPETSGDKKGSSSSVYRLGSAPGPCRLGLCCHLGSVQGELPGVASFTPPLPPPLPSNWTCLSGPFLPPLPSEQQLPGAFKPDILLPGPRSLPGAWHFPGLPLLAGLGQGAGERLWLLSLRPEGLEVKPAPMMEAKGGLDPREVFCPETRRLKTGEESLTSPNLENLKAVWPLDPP
Method in brief: as §1

ETS2 = target: T3, ETS2 (Homo sapiens, UniProt P15036 1-469)
T3 sequence: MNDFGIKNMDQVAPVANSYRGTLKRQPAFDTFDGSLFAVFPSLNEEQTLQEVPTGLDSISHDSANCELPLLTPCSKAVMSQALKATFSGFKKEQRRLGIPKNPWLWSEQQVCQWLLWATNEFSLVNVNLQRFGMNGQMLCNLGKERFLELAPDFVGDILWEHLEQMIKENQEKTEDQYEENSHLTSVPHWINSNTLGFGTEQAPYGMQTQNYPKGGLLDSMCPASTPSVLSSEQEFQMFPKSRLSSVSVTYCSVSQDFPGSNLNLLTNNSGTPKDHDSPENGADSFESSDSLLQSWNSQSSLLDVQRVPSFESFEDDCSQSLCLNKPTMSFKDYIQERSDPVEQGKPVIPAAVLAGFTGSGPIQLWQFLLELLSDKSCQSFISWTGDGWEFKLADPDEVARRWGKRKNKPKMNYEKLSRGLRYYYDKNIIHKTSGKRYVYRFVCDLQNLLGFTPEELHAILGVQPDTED
Method in brief: as §1

SPDEF = target: T4, SPDEF (Homo sapiens, UniProt O95238 1-335)
T4 sequence: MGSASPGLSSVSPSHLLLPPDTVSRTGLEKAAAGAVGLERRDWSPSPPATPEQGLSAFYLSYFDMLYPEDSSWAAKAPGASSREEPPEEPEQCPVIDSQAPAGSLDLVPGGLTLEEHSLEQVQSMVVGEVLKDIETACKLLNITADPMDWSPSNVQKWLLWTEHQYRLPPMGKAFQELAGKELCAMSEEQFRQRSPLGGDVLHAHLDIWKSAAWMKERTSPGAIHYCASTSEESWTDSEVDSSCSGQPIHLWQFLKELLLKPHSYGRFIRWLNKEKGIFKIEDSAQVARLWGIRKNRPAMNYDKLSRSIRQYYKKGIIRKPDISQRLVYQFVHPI
Method in brief: as §1

ETV7 = target: T5, ETV7 (Homo sapiens, UniProt Q9Y603 1-341)
T5 sequence: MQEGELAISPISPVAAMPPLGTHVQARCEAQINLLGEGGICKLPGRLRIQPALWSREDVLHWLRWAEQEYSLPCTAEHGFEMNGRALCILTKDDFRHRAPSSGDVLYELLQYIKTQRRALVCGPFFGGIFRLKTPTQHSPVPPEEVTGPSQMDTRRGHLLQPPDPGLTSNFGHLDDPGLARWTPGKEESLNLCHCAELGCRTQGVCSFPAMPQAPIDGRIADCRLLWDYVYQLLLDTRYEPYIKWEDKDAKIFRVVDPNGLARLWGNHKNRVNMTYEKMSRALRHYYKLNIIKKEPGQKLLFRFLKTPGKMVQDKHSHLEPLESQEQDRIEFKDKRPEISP
Method in brief: as §1

ELF5 = target: T6, ELF5 (Homo sapiens, UniProt Q9UKW6-2 1-255)
T6 sequence: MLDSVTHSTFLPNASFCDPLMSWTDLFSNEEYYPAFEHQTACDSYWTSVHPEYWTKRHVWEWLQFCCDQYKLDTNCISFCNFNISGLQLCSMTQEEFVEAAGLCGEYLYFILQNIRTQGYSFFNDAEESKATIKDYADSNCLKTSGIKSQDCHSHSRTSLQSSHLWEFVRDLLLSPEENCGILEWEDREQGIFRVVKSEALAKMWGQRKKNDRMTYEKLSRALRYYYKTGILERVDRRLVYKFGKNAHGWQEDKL
Method in brief: as §1

ETV3 = target: T7, ETV3 (Homo sapiens, UniProt P41162-2 1-143)
T7 sequence: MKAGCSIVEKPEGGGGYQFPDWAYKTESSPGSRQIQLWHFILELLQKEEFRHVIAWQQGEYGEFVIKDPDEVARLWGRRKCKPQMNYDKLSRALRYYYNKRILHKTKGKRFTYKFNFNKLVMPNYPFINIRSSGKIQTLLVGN
Method in brief: as §1

ETV6 = ETV6 (Homo sapiens, UniProt P41212 1-452)
Method in brief: as §1

Sequence of ETV6 (P41212 whole entry): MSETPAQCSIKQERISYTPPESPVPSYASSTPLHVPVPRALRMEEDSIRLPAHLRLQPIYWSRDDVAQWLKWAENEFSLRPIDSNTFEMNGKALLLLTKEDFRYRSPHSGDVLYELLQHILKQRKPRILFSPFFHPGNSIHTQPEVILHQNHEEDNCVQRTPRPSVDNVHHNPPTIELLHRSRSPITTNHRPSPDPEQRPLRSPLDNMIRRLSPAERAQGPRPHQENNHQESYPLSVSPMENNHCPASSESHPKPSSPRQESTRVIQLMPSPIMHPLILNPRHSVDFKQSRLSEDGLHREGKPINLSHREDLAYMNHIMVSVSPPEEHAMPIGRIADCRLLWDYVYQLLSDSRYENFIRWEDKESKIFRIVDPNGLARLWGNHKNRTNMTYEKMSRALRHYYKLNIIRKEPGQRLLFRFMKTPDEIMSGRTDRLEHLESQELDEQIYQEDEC

Sequence | binding signal (ERF) | binding signal (ETV3L) | binding signal (ETS2) | binding signal (SPDEF) | binding signal (ETV7) | binding signal (ELF5) | binding signal (ETV3) | binding signal (ETV6)
AAATAG | 1.11 fold enrichment (6-mer frequency, TF over GST control) | 1.15 fold enrichment (6-mer frequency, TF over GST control) | 1.12 fold enrichment (6-mer frequency, TF over GST control) | 1 fold enrichment (6-mer frequency, TF over GST control) | 1.23 fold enrichment (6-mer frequency, TF over GST control) | 1.14 fold enrichment (6-mer frequency, TF over GST control) | 1.21 fold enrichment (6-mer frequency, TF over GST control) | 1.18 fold enrichment (6-mer frequency, TF over GST control)
TGTAGC | 1.32 fold enrichment (6-mer frequency, TF over GST control) | 1.13 fold enrichment (6-mer frequency, TF over GST control) | 1.12 fold enrichment (6-mer frequency, TF over GST control) | 1.2 fold enrichment (6-mer frequency, TF over GST control) | 1.12 fold enrichment (6-mer frequency, TF over GST control) | 1.14 fold enrichment (6-mer frequency, TF over GST control) | 1.22 fold enrichment (6-mer frequency, TF over GST control) | 1.12 fold enrichment (6-mer frequency, TF over GST control)
CCTCTG | 1.65 fold enrichment (6-mer frequency, TF over GST control) | 1.36 fold enrichment (6-mer frequency, TF over GST control) | 1.42 fold enrichment (6-mer frequency, TF over GST control) | 1.54 fold enrichment (6-mer frequency, TF over GST control) | 1.79 fold enrichment (6-mer frequency, TF over GST control) | 1.5 fold enrichment (6-mer frequency, TF over GST control) | 1.64 fold enrichment (6-mer frequency, TF over GST control) | 1.39 fold enrichment (6-mer frequency, TF over GST control)
TGTGCC | 1.01 fold enrichment (6-mer frequency, TF over GST control) | 1.19 fold enrichment (6-mer frequency, TF over GST control) | 1.07 fold enrichment (6-mer frequency, TF over GST control) | 1.17 fold enrichment (6-mer frequency, TF over GST control) | 1.04 fold enrichment (6-mer frequency, TF over GST control) | 1.05 fold enrichment (6-mer frequency, TF over GST control) | 1.13 fold enrichment (6-mer frequency, TF over GST control) | 1.21 fold enrichment (6-mer frequency, TF over GST control)
CGTACC | 1.12 fold enrichment (6-mer frequency, TF over GST control) | 1.13 fold enrichment (6-mer frequency, TF over GST control) | 1.15 fold enrichment (6-mer frequency, TF over GST control) | 1.17 fold enrichment (6-mer frequency, TF over GST control) | 1.1 fold enrichment (6-mer frequency, TF over GST control) | 1.19 fold enrichment (6-mer frequency, TF over GST control) | 1.03 fold enrichment (6-mer frequency, TF over GST control) | 1.16 fold enrichment (6-mer frequency, TF over GST control)
CGAACA | 1.17 fold enrichment (6-mer frequency, TF over GST control) | 1.13 fold enrichment (6-mer frequency, TF over GST control) | 1.22 fold enrichment (6-mer frequency, TF over GST control) | 1.1 fold enrichment (6-mer frequency, TF over GST control) | 1.2 fold enrichment (6-mer frequency, TF over GST control) | 1.05 fold enrichment (6-mer frequency, TF over GST control) | 1.15 fold enrichment (6-mer frequency, TF over GST control) | 1.19 fold enrichment (6-mer frequency, TF over GST control)
GCGTTC | 1.11 fold enrichment (6-mer frequency, TF over GST control) | 1.15 fold enrichment (6-mer frequency, TF over GST control) | 1.21 fold enrichment (6-mer frequency, TF over GST control) | 1.02 fold enrichment (6-mer frequency, TF over GST control) | 1.23 fold enrichment (6-mer frequency, TF over GST control) | 1.03 fold enrichment (6-mer frequency, TF over GST control) | 1.11 fold enrichment (6-mer frequency, TF over GST control) | 1.12 fold enrichment (6-mer frequency, TF over GST control)
ACGTTA | 1.17 fold enrichment (6-mer frequency, TF over GST control) | 1.12 fold enrichment (6-mer frequency, TF over GST control) | 1.15 fold enrichment (6-mer frequency, TF over GST control) | 1.06 fold enrichment (6-mer frequency, TF over GST control) | 1.09 fold enrichment (6-mer frequency, TF over GST control) | 1.06 fold enrichment (6-mer frequency, TF over GST control) | 1.16 fold enrichment (6-mer frequency, TF over GST control) | 1.12 fold enrichment (6-mer frequency, TF over GST control)
GAAGCG | 1.29 fold enrichment (6-mer frequency, TF over GST control) | 1.32 fold enrichment (6-mer frequency, TF over GST control) | 1.33 fold enrichment (6-mer frequency, TF over GST control) | 1.29 fold enrichment (6-mer frequency, TF over GST control) | 1.36 fold enrichment (6-mer frequency, TF over GST control) | 1.35 fold enrichment (6-mer frequency, TF over GST control) | 1.36 fold enrichment (6-mer frequency, TF over GST control) | 1.43 fold enrichment (6-mer frequency, TF over GST control)
CGCGTC | 1.37 fold enrichment (6-mer frequency, TF over GST control) | 1.26 fold enrichment (6-mer frequency, TF over GST control) | 1.24 fold enrichment (6-mer frequency, TF over GST control) | 1.31 fold enrichment (6-mer frequency, TF over GST control) | 1.25 fold enrichment (6-mer frequency, TF over GST control) | 1.34 fold enrichment (6-mer frequency, TF over GST control) | 1.23 fold enrichment (6-mer frequency, TF over GST control) | 1.29 fold enrichment (6-mer frequency, TF over GST control)
ACTTGG | 1.28 fold enrichment (6-mer frequency, TF over GST control) | 1.15 fold enrichment (6-mer frequency, TF over GST control) | 1.16 fold enrichment (6-mer frequency, TF over GST control) | 1.21 fold enrichment (6-mer frequency, TF over GST control) | 1.2 fold enrichment (6-mer frequency, TF over GST control) | 1.16 fold enrichment (6-mer frequency, TF over GST control) | 1.2 fold enrichment (6-mer frequency, TF over GST control) | 1.16 fold enrichment (6-mer frequency, TF over GST control)
TACCGG | 1.4 fold enrichment (6-mer frequency, TF over GST control) | 1.47 fold enrichment (6-mer frequency, TF over GST control) | 1.6 fold enrichment (6-mer frequency, TF over GST control) | 1.77 fold enrichment (6-mer frequency, TF over GST control) | 1.36 fold enrichment (6-mer frequency, TF over GST control) | 1.71 fold enrichment (6-mer frequency, TF over GST control) | 1.76 fold enrichment (6-mer frequency, TF over GST control) | 1.68 fold enrichment (6-mer frequency, TF over GST control)
CGTTCA | 1.2 fold enrichment (6-mer frequency, TF over GST control) | 1.25 fold enrichment (6-mer frequency, TF over GST control) | 1.12 fold enrichment (6-mer frequency, TF over GST control) | 1.14 fold enrichment (6-mer frequency, TF over GST control) | 1.07 fold enrichment (6-mer frequency, TF over GST control) | 1.08 fold enrichment (6-mer frequency, TF over GST control) | 1.12 fold enrichment (6-mer frequency, TF over GST control) | 1.19 fold enrichment (6-mer frequency, TF over GST control)
ATGGAC | 1.13 fold enrichment (6-mer frequency, TF over GST control) | 1.21 fold enrichment (6-mer frequency, TF over GST control) | 1.24 fold enrichment (6-mer frequency, TF over GST control) | 1.17 fold enrichment (6-mer frequency, TF over GST control) | 1.02 fold enrichment (6-mer frequency, TF over GST control) | 1.13 fold enrichment (6-mer frequency, TF over GST control) | 1.2 fold enrichment (6-mer frequency, TF over GST control) | 1.2 fold enrichment (6-mer frequency, TF over GST control)
CCGTCA | 1.08 fold enrichment (6-mer frequency, TF over GST control) | 1.28 fold enrichment (6-mer frequency, TF over GST control) | 1.28 fold enrichment (6-mer frequency, TF over GST control) | 1.38 fold enrichment (6-mer frequency, TF over GST control) | 1.26 fold enrichment (6-mer frequency, TF over GST control) | 1.22 fold enrichment (6-mer frequency, TF over GST control) | 1.19 fold enrichment (6-mer frequency, TF over GST control) | 1.25 fold enrichment (6-mer frequency, TF over GST control)
